Results from PubChem BioAssay (Tox21).
Inconclusive results are not listed. A call without a number means that no potency is given here. Active and inactive are the calls of the source. Unless noted, the call rests on the fitted dose curve.

Target: Thyrotropin-releasing hormone receptor (Homo sapiens) (UniProt P34981)
Experiment: qHTS assay to identify small molecule agonists of the thyrotropin-releasing hormone receptor (TRHR) signaling pathway (AID 1346891);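 further: HEK293 cells expressing TRHR with calcium dye readout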
Conditions: TRHR-HEK293 calcium fluorescence, agonist mode; series mostly up to 57.6 µM
In short: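 Kinetic fluorescence (3 min, 1 s intervals) reported intracellular calcium after compound transfer onto TRHR-Hek293 cells pre-loaded with dye for 2 h at 37 °C.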

Sequence of Thyrotropin-releasing hormone receptor (Homo sapiens) (P34981 whole entry, looked up): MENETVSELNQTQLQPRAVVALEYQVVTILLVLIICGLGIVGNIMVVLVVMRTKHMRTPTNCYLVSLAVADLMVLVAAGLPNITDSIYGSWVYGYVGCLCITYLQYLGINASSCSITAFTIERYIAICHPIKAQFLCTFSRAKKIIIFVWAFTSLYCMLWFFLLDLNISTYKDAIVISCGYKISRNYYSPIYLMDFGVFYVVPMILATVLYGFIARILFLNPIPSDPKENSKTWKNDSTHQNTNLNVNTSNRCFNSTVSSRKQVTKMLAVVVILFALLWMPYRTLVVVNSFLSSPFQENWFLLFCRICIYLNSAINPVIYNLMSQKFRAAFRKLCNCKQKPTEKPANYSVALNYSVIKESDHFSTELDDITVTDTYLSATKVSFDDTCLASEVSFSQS

| Compound | Potency | activation |
| --- | --- | --- |
| CCC(=O)O[C@]1(C(=O)CCl)[C@@H](C)C[C@H]2[C@@H]3CCC4=CC(=O)C=C[C@]4(C)[C@@]3(F)[C@@H](O)C[C@@]21C | inactive |  |
| Nc1cccc(S(=O)(=O)c2cccc(N)c2)c1 | inactive |  |
| CN(C)CCN(Cc1ccsc1)c1ccccn1 | inactive |  |
| Brc1c2ccccc2c(Br)c2ccccc12 |  | 0.0356% [at 5.23 µM] (inactive) |
| COC(C)OC | inactive |  |
| O=[N+]([O-])c1ccc(NCCO)c(OCCO)c1 | inactive |  |
| CCCCCC[C@@H](O)C/C=C\CCCCCCCC(=O)OC | inactive |  |
| COc1ccc2cccc(CCNC(C)=O)c2c1 | inactive |  |
| OC(C#CCN1CCCC1)(c1ccccc1)c1ccccc1 | inactive |  |
| CC(C)(C)Cl | inactive |  |
| CCN(CC)CCNc1ccc(CNC=O)c2sc3ccc(OC)cc3c(=O)c12 | inactive |  |
| CCOC(=O)C(F)(F)F | inactive |  |
| CC(=O)c1cccc([N+](=O)[O-])c1 | inactive |  |
| COc1ccc(C(=O)N2CCN(CC(=O)N3CCOCC3)CC2)cc1 | inactive |  |
| O=C(O)CNCC(=O)O |  | 0.139% [at 5.23 µM] (inactive) |
| O=C(O)c1ccc(S(=O)(=O)O)cc1C(=O)O | inactive |  |

| Compound | Potency | activation |
| --- | --- | --- |
| CCCn1cnc2c1c(=O)n(CCCCC(C)=O)c(=O)n2C | inactive |  |
| CCCCCCCCCCCC(=O)OC[C@@H](O)[C@H]1OC[C@H](OCCO)[C@H]1OCCO | inactive |  |
| Nc1ccc(N)c2c1C(=O)c1ccccc1C2=O | inactive |  |
| OC[C@H]1O[C@@H](OCCc2ccc(O)cc2)[C@H](O)[C@@H](O)[C@@H]1O | inactive |  |
| O=C(O)c1ccccc1Cl | inactive |  |
| COC(=O)c1ccc(I)cc1S(=O)(=O)NC(=O)Nc1nc(C)nc(OC)n1 | inactive |  |
| C[Si](C)(CCCN)O[Si](C)(C)CCCN | inactive |  |
| C=C(C)C(=O)OCCO | inactive |  |
| COc1cc(Cl)ccc1Oc1ccc(Cl)cc1Cl | inactive |  |
| CCOC(=O)Cc1cccc2ccccc12 | inactive |  |
| CCOc1ccc(O)cc1 | inactive |  |
| O=C(O)c1ccc(-n2nc(-c3ccccc3O)nc2-c2ccccc2O)cc1 | inactive |  |
| O=C1[C@H]2CCCC[C@H]2C(=O)N1CCCCN1CCN(c2nsc3ccccc23)CC1 | inactive |  |
| C[N+]1(C)CCC(OC(=O)C(O)(c2ccccc2)C2CCCC2)C1 (stereo unspecified) | inactive |  |
| O=C(CS)Nc1ccccc1 | inactive |  |

Test system: not listed separately
Experiment: Human pregnane X receptor (PXR) small molecule agonists, qHTS cell viability counter screen (AID 1346977; active means well fitted cell-killing curve with a large enough effect in the repeat runs; further: nearly all actives have a fitted effect of over 50% in size; further: potency means the concentration at half of the fitted maximal effect)
Conditions: PXR-Luc HepG2 viability, CellTiter-Fluor, 24 h; series mostly up to 92.4 µM
In short: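 HepG2 cells stably carrying the PXR-Luc reporter are cultured with 5% charcoal-stripped FBS and treated with compounds for 24hr. CellTiter-Fluor is added at 23hr and fluorescence is read after 1hr.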

| Compound | Potency | activity change, negative = cytotoxicity |
| --- | --- | --- |
| CCC(=O)O[C@]1(C(=O)CCl)[C@@H](C)C[C@H]2[C@@H]3CCC4=CC(=O)C=C[C@]4(C)[C@@]3(F)[C@@H](O)C[C@@]21C | inactive |  |
| Nc1cccc(S(=O)(=O)c2cccc(N)c2)c1 | inactive |  |
| O=CC1CC=CCC1 (stereo unspecified) | inactive |  |
| CN(C)CCN(Cc1ccsc1)c1ccccn1 | inactive |  |
| Brc1c2ccccc2c(Br)c2ccccc12 |  | 4.3% [at 8.39 µM] (inactive) |
| COC(C)OC | inactive |  |
| O=[N+]([O-])c1ccc(NCCO)c(OCCO)c1 | 48.6 µM (active) |  |
| CCCCCC[C@@H](O)C/C=C\CCCCCCCC(=O)OC | inactive |  |
| COc1ccc2cccc(CCNC(C)=O)c2c1 | inactive |  |
| CC(C)(C)Cl | inactive |  |
| CCN(CC)CCNc1ccc(CNC=O)c2sc3ccc(OC)cc3c(=O)c12 | 9.69 µM (active) |  |
| CCOC(=O)C(F)(F)F | inactive |  |
| CC(=O)c1cccc([N+](=O)[O-])c1 | inactive |  |
| COc1ccc(C(=O)N2CCN(CC(=O)N3CCOCC3)CC2)cc1 | inactive |  |
| O=C(O)CNCC(=O)O |  | 4.27% [at 8.39 µM] (inactive) |
| O=C(O)c1ccc(S(=O)(=O)O)cc1C(=O)O | inactive |  |
| CCCn1cnc2c1c(=O)n(CCCCC(C)=O)c(=O)n2C | inactive |  |
| CCCCCCCCCCCC(=O)OC[C@@H](O)[C@H]1OC[C@H](OCCO)[C@H]1OCCO | inactive |  |
| Nc1ccc(N)c2c1C(=O)c1ccccc1C2=O | 9.69 µM (active) |  |
| OC[C@H]1O[C@@H](OCCc2ccc(O)cc2)[C@H](O)[C@@H](O)[C@@H]1O | inactive |  |
| O=C(O)c1ccccc1Cl | inactive |  |
| COC(=O)c1ccc(I)cc1S(=O)(=O)NC(=O)Nc1nc(C)nc(OC)n1 | inactive |  |
| C[Si](C)(CCCN)O[Si](C)(C)CCCN | inactive |  |
| C=C(C)C(=O)OCCO | inactive |  |
| COc1cc(Cl)ccc1Oc1ccc(Cl)cc1Cl | inactive |  |
| CCOC(=O)Cc1cccc2ccccc12 | inactive |  |
| CCOc1ccc(O)cc1 | inactive |  |
| O=C(O)c1ccc(-n2nc(-c3ccccc3O)nc2-c2ccccc2O)cc1 | inactive |  |
| C[N+]1(C)CCC(OC(=O)C(O)(c2ccccc2)C2CCCC2)C1 (stereo unspecified) | inactive |  |
| O=C(CS)Nc1ccccc1 | inactive |  |
